Several values for one entry are separate records, joined by “and”; a condition that tells them apart may be missing. Equal values may be shown once. Records with an inconclusive call do not appear. The source holds several records for some structures; these can differ, active in one and inactive in another. Activity calls are given as the source filed them. Unless noted, calls follow the shape of the dose curve; as a rule, active = well fitted curve in the direction sought with a large enough effect; inconclusive = small, poorly fitted or top-dose-only effect, or another doubt; inactive = no such curve, though single readings can be large; an effect the other way counts as inactive or inconclusive.
Key:
MKL-2 = assay: qHTS assay to identify novel small-molecules to repurpose for Merkel cell carcinoma treatment (AID 1296009); conditions: MCC and control cell lines, CellTiter-Glo viability, 72 h; series mostly up to 46 µM; also: % is scaled to controls: 0 for no effect and ±100 for the full control effect; nearly all actives have a fitted effect of over 60% in size
Summary of the method: (§1)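 Dose-response viability screen; 72 hr exposure at 37 degree celsius; CellTiter-Glo added, 10 min room temperature, luminescence read; RLUs scaled between no-cell and DMSO wells.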

UISO = assay: as above; conditions: MCC and control cell lines, CellTiter-Glo viability, 72 h; series mostly up to 46 µM
Summary of the method: as §1

WaGa = assay: as above; conditions: MCC and control cell lines, CellTiter-Glo viability, 72 h; series mostly up to 46 µM
Summary of the method: as §1

C33A = assay: Primary qHTS to identify gynecologic anti-cancer compounds using libraries of approved drugs and bioactive compounds (AID 1345084); conditions: Gynecologic cancer cell panel viability, ATPlite luminescence, 48 h; series mostly up to 57.5 µM; also: nearly all actives have a fitted effect of over 55% in size; also: potency is read from the fitted curve at half-maximal effect
Summary of the method: (§2)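 48 h compound exposure at 37 C, 5% CO2; five-point qHTS. ATPlite luminescence readout of cell ATP.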

CAOV3 = assay: as above; conditions: Gynecologic cancer cell panel viability, ATPlite luminescence, 48 h; series mostly up to 57.5 µM
Summary of the method: as §2

CASKI = assay: as above; conditions: Gynecologic cancer cell panel viability, ATPlite luminescence, 48 h; series mostly up to 57.5 µM
Summary of the method: as §2

Es-2 = assay: as above; conditions: Gynecologic cancer cell panel viability, ATPlite luminescence, 48 h; series mostly up to 57.5 µM
Summary of the method: as §2

HeLa = assay: as above; conditions: Gynecologic cancer cell panel viability, ATPlite luminescence, 48 h; series mostly up to 57.5 µM
Summary of the method: as §2

Hek293T = assay: as above; conditions: Gynecologic cancer cell panel viability, ATPlite luminescence, 48 h, control line for the selectivity index; series mostly up to 57.5 µM
Summary of the method: as §2

JEG-3 = assay: as above; conditions: Gynecologic cancer cell panel viability, ATPlite luminescence, 48 h; series mostly up to 57.5 µM
Summary of the method: as §2

OV90 = assay: as above; conditions: Gynecologic cancer cell panel viability, ATPlite luminescence, 48 h; series mostly up to 57.5 µM
Summary of the method: as §2

PA-1 = assay: as above; conditions: Gynecologic cancer cell panel viability, ATPlite luminescence, 48 h; series mostly up to 57.5 µM
Summary of the method: as §2

SKOV3 = assay: as above; conditions: Gynecologic cancer cell panel viability, ATPlite luminescence, 48 h; series mostly up to 57.5 µM
Summary of the method: as §2

Tov-21-G = assay: as above; conditions: Gynecologic cancer cell panel viability, ATPlite luminescence, 48 h; series mostly up to 57.5 µM
Summary of the method: as §2

Tov112D = assay: as above; conditions: Gynecologic cancer cell panel viability, ATPlite luminescence, 48 h; series mostly up to 57.5 µM
Summary of the method: as §2

[1] = Drug repurposing screens with cells derived from glioblastoma tumor samples (AID 1345199); conditions: GBM patient neurospheres viability, ATP luminescence, 48 h; also: nearly all actives have a fitted effect of over 40% in size; also: potency is read from the fitted curve at half-maximal effect; as to activity, negative = cell killing: % is scaled to controls: 0 for no effect and ±100 for the full control effect
Summary of the method: (§3)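 Primary testing used CD133+ neurospheres from four GBM patients, seven concentrations, 48 h exposure and ATP-based viability; confirmation added three slower-growing patient lines.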

astro = assay: as above; conditions: viability, ATP luminescence, 48 h; series mostly up to 45.9 µM
Summary of the method: as §3

[2] = biological target: Nuclear receptor subfamily 1 group I member 2 (Rattus norvegicus) (UniProt Q9R1A7); assay: qHTS assay for small molecule activators of the rat pregnane X receptor (rPXR) signaling pathway (AID 651751; call rule not given here; also: 0% is about no effect); conditions: rPXR reporter cells, luciferase (One-Glo), 24 h
[3] = at 45.9 µM (top of the series), tumour line B
[4] = at 45.9 µM (top of the series), tumour line D
[5] = at 46 µM (top of the series), tumour line A
[6] = at 46.1 µM (top of the series), tumour line C

Sequence of Nuclear receptor subfamily 1 group I member 2 (Rattus norvegicus) (Q9R1A7 whole entry, looked up): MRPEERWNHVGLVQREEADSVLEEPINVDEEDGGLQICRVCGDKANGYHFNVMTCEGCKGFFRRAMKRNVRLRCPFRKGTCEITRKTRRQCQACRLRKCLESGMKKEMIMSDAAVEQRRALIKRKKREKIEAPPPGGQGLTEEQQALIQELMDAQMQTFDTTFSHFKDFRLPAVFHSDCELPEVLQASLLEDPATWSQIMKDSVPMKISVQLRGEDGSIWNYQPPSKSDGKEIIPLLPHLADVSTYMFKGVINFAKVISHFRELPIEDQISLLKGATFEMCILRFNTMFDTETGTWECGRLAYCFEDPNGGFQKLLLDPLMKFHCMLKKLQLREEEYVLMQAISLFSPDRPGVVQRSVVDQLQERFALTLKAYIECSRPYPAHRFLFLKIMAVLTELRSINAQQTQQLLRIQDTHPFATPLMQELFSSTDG

CCCn1cnc2c1c(=O)n(CCCCC(C)=O)c(=O)n2C
inactive: Potency (MKL-2) | Potency (UISO) | Potency (WaGa) | Potency (C33A) | Potency (CAOV3) | Potency (CASKI) | Potency (Es-2) | Potency (HeLa) | Potency (Hek293T) | Potency (JEG-3) | Potency (OV90) | Potency (PA-1) | Potency (SKOV3) | Potency (Tov-21-G) | Potency (Tov112D) | activity, negative = cell killing [1, 3] -7.91% | activity, negative = cell killing [1, 4] -10.9% | activity, negative = cell killing [1, 5] -20.8% | activity, negative = cell killing [1, 6] 14.2% | Potency (astro)

C[C@]12CC[C@@H]3c4ccc(O)cc4CC[C@H]3[C@@H]1CCC2=O
inactive: Potency (MKL-2) | Potency (UISO) | Potency (WaGa) | Potency (C33A) | Potency (CAOV3) | Potency (CASKI) | Potency (Es-2) | Potency (Hek293T) | Potency (JEG-3) | Potency (OV90) | Potency (PA-1) | Potency (SKOV3) | Potency (Tov-21-G) | Potency (Tov112D) | activity, negative = cell killing [1, 3] -16.5% | activity, negative = cell killing [1, 4] -20.7% | activity, negative = cell killing [1, 6] -9.33% | Potency (astro) | max response [2] 1.32%
active: Potency (HeLa) 28.2 µM

CC(C)C(=O)c1c(C(C)C)nn2ccccc12
inactive: Potency (MKL-2) | Potency (UISO) | Potency (WaGa) | Potency (C33A) | Potency (CAOV3) | Potency (CASKI) | Potency (Es-2) | Potency (HeLa) | Potency (Hek293T) | Potency (JEG-3) | Potency (OV90) | Potency (PA-1) | Potency (SKOV3) | Potency (Tov-21-G) | Potency (Tov112D) | activity, negative = cell killing [1, 3] -5.19% | activity, negative = cell killing [1, 6] -20.7% | Potency (astro)
active: Potency ([1]; tumour line A) 8.91 µM

CCCCN1CCCC[C@H]1C(=O)Nc1c(C)cccc1C
inactive: Potency (MKL-2) | Potency (UISO) | Potency (WaGa) | Potency (C33A) | Potency (CAOV3) | Potency (CASKI) | Potency (Es-2) | Potency (HeLa) | Potency (Hek293T) | Potency (JEG-3) | Potency (OV90) | Potency (PA-1) | Potency (SKOV3) | Potency (Tov-21-G) | Potency (Tov112D) | activity, negative = cell killing [1, 3] -6.49% | activity, negative = cell killing [1, 4] -12.7% | activity, negative = cell killing [1, 5] -27.7% | activity, negative = cell killing [1, 6] 5.13% | Potency (astro)

c1ccc2c(CC3=NCCN3)cccc2c1
inactive: Potency (MKL-2) | Potency (UISO) | Potency (WaGa) | Potency (C33A) | Potency (CAOV3) | Potency (CASKI) | Potency (Es-2) | Potency (HeLa) | Potency (Hek293T) | Potency (JEG-3) | Potency (OV90) | Potency (PA-1) | Potency (SKOV3) | Potency (Tov-21-G) | Potency (Tov112D) | activity, negative = cell killing [1, 4] -11.3% and -15.4% | activity, negative = cell killing [1, 6] -1.52% and -0.846% and -3.97% | Potency (astro)

COc1cc(C)c(Cc2cnc(N)nc2N)cc1OC
inactive: Potency (MKL-2) | Potency (UISO) | Potency (WaGa) | Potency (C33A) | Potency (CAOV3) | Potency (CASKI) | Potency (Es-2) | Potency (HeLa) | Potency (Hek293T) | Potency (JEG-3) | Potency (OV90) | Potency (PA-1) | Potency (SKOV3) | Potency (Tov-21-G) | Potency (Tov112D) | activity, negative = cell killing [1, 3] -4.72% | activity, negative = cell killing [1, 4] -19.5% | activity, negative = cell killing [1, 6] -26.1% | Potency (astro)

From PubChem BioAssay (NCATS)
